The supplement of paper PMC6555819

Experiments:
Assay in all cases: PBM binding z-score (relative to random genomic background probes); higher = stronger binding; sequences stand for … in GC…GCGATTGACAGCGTAGAATGAAGG
[1] = test system: RARb homodimer (NR concentration 270 nM)
Summary of the method: (§1)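 Custom Agilent 4×180K protein-binding microarrays carried double-stranded probes, each with a 34-nt variable region. These regions held direct-repeat seeds, single-nucleotide variants, half-site ablations and random human genomic background sequences. Ligand-free nuclear receptor dimers were incubated on the arrays for 1 h, antibodies against each partner (one per run) detected binding, and scanned fluorescence was regression-normalized. Binding z-scores take the random background probes as reference.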

[2] = test system: RARg:RXRa (NR concentration 270 nM, RXRa partner concentration 90 nM)
Summary of the method: as §1

[3] = test system: RARg homodimer (NR concentration 270 nM)
Summary of the method: as §1

[4] = test system: RXRa DBDmut IVT, anti-RXR (DBD mutation: RXRa K156A/R161A, NR concentration 90 nM)
Summary of the method: as §1

[5] = test system: RXRa homodimer (NR concentration 180 nM)
Summary of the method: as §1

[6] = test system: THRa:RXRa (NR concentration 90 nM, RXRa partner concentration 90 nM)
Summary of the method: as §1

[7] = test system: THRa homodimer (NR concentration 90 nM)
Summary of the method: as §1

[8] = test system: VDR homodimer (NR concentration 270 nM)
Summary of the method: as §1

Sequence	PBM binding z-score [1]	PBM binding z-score [2]	PBM binding z-score [3]	PBM binding z-score [4]	PBM binding z-score [5]	PBM binding z-score [6]	PBM binding z-score [7]	PBM binding z-score [8]
ATATGCAGGTTAGGGTCATTCAGAAAGTAGGGAA	3.2	4	3.17	2.15	5.23	3.89	2.86	3.64
AATACAGGGTCATTAGGCCAGAGTAGGTACGAAT	2.95	4.94	4.39	3.84	5.53	3.28	1.07	3.17
CGAACTAGGCCACCAGGACAGTGAAGAGGTTGGA	0.689	0.238	0.672	-0.131	-0.0253	0.954	0.3	-0.183
CCGAGTAGGTAACGAGGGGGCATTCAGTGCGAAT	1.62	1.9	1.27	0.932	1.21	2.73	0.519	3.01
CCGACTGGGCCATTCAGAGGTCATTGATCATATG	3.91	4.49	3.13	1.43	3.85	3.01	1.22	3.2
CGAAGTAGGTCAAAGGACAGTGAAAGGCGACGTA	3.05	4.15	4.75	1.19	3.67	2.1	-0.0786	0.382
CAAACTAGGTCAAAGGTCAGAGTCGAGCCAACCA	5.01	8.13	6.87	2.57	9.54	4.59	1.56	2.39
CCGAGTAGGTTCCGAGGGGGCATTCAGTGCGAAT	1.62	1.66	1.02	1.42	1.12	2.38	1.1	3.91
ATCGAAAGGTCGTCGAGGTGAGTATACACCGTTT	3.07	4.59	4.35	1.72	5.2	3.83	0.955	2.41
CGAACTAGGTCAAAGGACAGTGATAGGCGACGTA	3.06	3.97	4.98	1.56	3.26	2.56	0.594	0.324
CTATGTAGGTTAAGGGGGTCATTGAGTTTGAAAG	4.02	5.46	4.18	2.81	5.76	4.01	2.02	7.05
CGAACTAGGTCAAAGGACAGTGCAAGGCGACGTA	3.1	3.95	4.42	1.15	3.24	2.57	0.81	0.767
CGAACTAGGTCTCCAGGACAGTGAAGAGGTTGGA	-0.111	-0.0715	0.188	-0.342	-0.062	1.11	0.505	-0.34
CCTACTGGGCCATTCAGAGGTCATCGATCATATG	4.27	4.89	3.64	0.733	4.44	3.34	1.72	3.03
ACTAGCAGGCCAAAGGTCACTCAAGATTAGTCCG	4.87	6.14	5.41	0.861	6.31	3.6	0.91	1.58
CTATGTAGGATAAGGGGGTCATTCAGTTTGAAAG	3.71	4.18	2.98	2.23	5.45	3.75	1.96	6.25
CCGAGTAGGTTACGCGGGGGCATTCAGTGCGAAT	2.09	3.1	2.15	1.8	2.23	4.51	0.878	3.76
CTCGAAAGGTCGGTTGAGGTGACTATACGGATAA	2.54	3.04	2.85	0.99	2.76	5.16	1.68	0.829
TCGAGTAGGATACGGGGGCATTCAGGGATGAAGA	1.19	1.52	0.916	1.24	1.29	3.47	0.629	2.79

Sequence	PBM binding z-score [1]	PBM binding z-score [2]	PBM binding z-score [3]	PBM binding z-score [4]	PBM binding z-score [5]	PBM binding z-score [6]	PBM binding z-score [7]	PBM binding z-score [8]
CCTTACGGGTCACTGACAGCTTATAGCATTTGGA	2.97	4.67	4.43	2.04	4.76	2.32	0.275	0.89
TGTCAGAGTTCAAAGGTAACGTAAGTATCCACAC	3.41	5.95	5.28	4.83	7.51	3.53	-0.159	5.41
CCTAGTTGGTCAAGGTCCCACACGCTATAGGTAC	1.27	0.7	1.19	0.446	0.433	0.687	0.94	0.734
TAGCCTAGGACATGCGGGCCAGTATAGTGTCGGC	-0.329	-0.38	0.0739	-1.32	-0.25	0.348	-0.342	-1.08
CAAACTAGGTCAAGGTCAAATTCGGTTTGTGCCA	5.19	6.03	6.67	3.1	6.24	4.38	3.92	4.1
CTAGGTAGGTTAAGGGGGTCATTCAGTTTGAAAG	3.87	4.95	3.79	1.97	5.77	3.78	2.19	5.84
CTATGTAGGTTAAGGGGATCATTCAGTTTGAAAG	0.917	0.82	0.66	0.605	1.12	0.96	0.136	0.834
AGAATGAGGTTAACAAAGATCAGGGAAACGCTTG	0.892	2.1	1.73	1.27	2.69	2.57	0.682	0.0806
CAAACTAGGTCACCGGAAGGTCATAGTCCGCATG	5.85	7.82	6.45	1.8	5.92	4.58	3.33	2.78
CGTCCAAGGTCAACAGGTCAGTGAAAGCGACGTG	5.3	7.26	7.37	3.65	6.49	4.23	2.98	2.51
CCGACTAGGTTACGAGGGGGCATTCAGTGCGAAT	2.21	2.97	2.26	1.5	1.62	3.52	0.757	3.12
CGAACTAGGTCAAAGAACAGTGAAAGGCGACGTA	2.03	3.41	4.27	1.3	3	2.06	0.033	0.121
CGTCGAAGGTCAATGCTAGGTCAGTGAAAGCATT	5.11	7.62	6.84	2.5	5.4	4.28	1.03	1.91
CCGAGTAGGTGACGAGGGGGCATTCAGTGCGAAT	1.89	2.34	2.1	1.05	1.35	3.34	0.888	3.45
CGAACTAGGTCACCAGGACAGTGTAGAGGTTGGA	3.53	4.35	5.47	1.65	3.25	3.47	2.14	0.343
CAAACTAGGTCAAAGGTCAAAATCGAGCCAACCA	5.03	8.72	7.08	3.07	10.1	4.95	1.51	2.94
ATATGTAGTTTAGGGTCATTCAGAAAGTAGGGAA	3.24	4.01	2.73	2.93	5.24	4.29	3.64	4.3
ATCAAAAGGTCGAAGGTGAGTATACCCACCCGAA	2.75	4.51	4.34	1.27	5.55	2.26	-0.268	0.86
CCTACAGGGCCAAAGGTCATTGATTCCAATGCTC	4.75	6.13	5.66	1.95	7.35	3.46	0.651	2.73

Sequence	PBM binding z-score [1]	PBM binding z-score [2]	PBM binding z-score [3]	PBM binding z-score [4]	PBM binding z-score [5]	PBM binding z-score [6]	PBM binding z-score [7]	PBM binding z-score [8]
AGAATGGGGTTAAGATCAGGGAAACAGAATACAT	1.9	2.99	1.4	1.99	4.56	3.23	1.67	1.27
GGTACGAGGGCAAAGTTGATAGCATCTGTCGACG	1.13	2.05	1.83	2.49	1.7	1.33	-0.0946	1.48
CTATGAAGGTTAAGGGGGTCATTCAGTTTGAAAG	4.39	5.59	4.32	2.92	6.52	3.97	2.22	6.88
AGTCAAAGTTCACTAGGTTACGTAAGATTCAGCT	4.27	5.33	6.12	4.29	4.53	2.55	0.508	3.98
CGAACTAGGTCACCAGGACATTGAAGAGGTTGGA	3.54	4.42	5.21	1.95	3.45	3.48	2.06	1.1
ACTTACGGGTCAAGGAGGTTATAGCACGCGTATA	3.46	5.23	4.78	2.07	5.73	3.33	0.489	2.26
CGACCTAGGTCAAAGGACAGTGAAAGGCGACGTA	3.13	4.74	5.05	1.69	4	2.86	0.639	0.41
CGAACTAGGTCACCAGGACTGTGAAGAGGTTGGA	3.39	4.54	5.16	1.46	3.6	3.24	1.3	0.447
TCGAGTAGGTTACGGGGGCAATCAGGGATGAAGA	2.12	3.25	2.36	1.52	2.73	3.4	0.675	2.03
CTATGTAGGTTAAGGGGGTCATTCATTTTGAAAG	3.81	4.91	3.98	2.28	5.74	3.64	1.93	5.01
CCGACTTGGGCAAAGGTTACCATACTCAGTACGA	1.87	2.04	1.01	0.535	2.45	1.39	-0.0972	0.0256
TAGCCTAGGTCATTGGACCAGTATAGTACGCATC	2.73	3.97	4.37	1.43	3.1	2.85	0.854	1.54
ATATGGAGGTTAAGGGTCATTCAGGTTGGTTCGC	4.46	5.75	4.13	2.5	7.76	3.96	2.38	5.63
CCGAGTAGGTTACGAGGGGGCATTCATTGCGAAT	2.05	3.01	2.09	1.21	2	3.7	0.405	2.02
TCGACTAGGTTACGGGGGCATTCAGGGATGAAGA	2.54	3.66	3.14	2.55	2.88	4.1	1.91	3.72
CGAACTAGGTCACCAGGACAATGAAGAGGTTGGA	3.4	4.27	5.1	1.58	3.35	3.7	2.12	0.459
TCTCGGAGGACACGAAAGGTGAGAGCTCGACATC	2.24	1.64	1.99	0.659	0.812	2.51	0.549	-0.374
CCGACTGGGGCAAAGGTTACCACACTCAGTACGA	2.37	3.51	1.67	-0.032	3.69	1.87	0.0247	0.177
